Assay results published in PubChem BioAssay.
The source made the active and inactive calls.

Tests used:
[1] = small molecules captured by biotinylated probe aFSTL3 – biochemical, small-molecule microarray, fluorescence 635/667, stem cell growth factor project, primary screen (AID 1064); conditions: higher = more signal;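 note: measures binding of the biotinylated anti-FSTL3 antibody to printed compounds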
[2] = binders from COS7 lysate, DM2A8 probe, primary screen, torsin A project, cell lysate, small-molecule microarray, fluorescence 635/667 (AID 1065); conditions: higher = more signal, COS7 lysate expressing mutant human TOR1A
[3] = small molecules captured by biotinylated probe aFGF2 – biochemical, small-molecule microarray, fluorescence 635/667, stem cell growth factor project, primary screen (AID 1067); conditions: higher = more signal;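 note: measures binding of biotinylated aFGF2 protein to printed compounds on slides; z-score merges feature fluorescence and signal-to-noise across triplicate slides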
[4] = small molecules captured by biotinylated probe aFGF10 – biochemical, small-molecule microarray, fluorescence 635/667, stem cell growth factor project, primary screen (AID 1071); conditions: higher = more signal;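 note: score merges 667 nm spot intensity and signal to noise from triplicate slides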
[5] = molecular target: Neurogenic locus notch homolog protein 2 (Homo sapiens) (UniProt Q04721); assay: small molecules binding Notch2 protein – biochemical, small-molecule microarray, 635 nm fluorescence, stem cell growth factors, primary screen (AID 1073); conditions: higher = more signal
[6] = molecular target: Pro-neuregulin-1, membrane-bound isoform (Homo sapiens) (UniProt Q02297); assay: small molecules binding neuregulin-1 protein – biochemical, small-molecule microarray, fluorescence 635/667, psychiatric disease protein project, primary screen (AID 1075); conditions: NRG1 binding, 635 nm fluorescence, higher = more signal;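 note: score combines 667 nm spot fluorescence with signal to noise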
Pro-neuregulin-1, membrane-bound isoform (Homo sapiens), sequence (Q02297 whole entry, looked up, the tested form may be a part, canonical isoform): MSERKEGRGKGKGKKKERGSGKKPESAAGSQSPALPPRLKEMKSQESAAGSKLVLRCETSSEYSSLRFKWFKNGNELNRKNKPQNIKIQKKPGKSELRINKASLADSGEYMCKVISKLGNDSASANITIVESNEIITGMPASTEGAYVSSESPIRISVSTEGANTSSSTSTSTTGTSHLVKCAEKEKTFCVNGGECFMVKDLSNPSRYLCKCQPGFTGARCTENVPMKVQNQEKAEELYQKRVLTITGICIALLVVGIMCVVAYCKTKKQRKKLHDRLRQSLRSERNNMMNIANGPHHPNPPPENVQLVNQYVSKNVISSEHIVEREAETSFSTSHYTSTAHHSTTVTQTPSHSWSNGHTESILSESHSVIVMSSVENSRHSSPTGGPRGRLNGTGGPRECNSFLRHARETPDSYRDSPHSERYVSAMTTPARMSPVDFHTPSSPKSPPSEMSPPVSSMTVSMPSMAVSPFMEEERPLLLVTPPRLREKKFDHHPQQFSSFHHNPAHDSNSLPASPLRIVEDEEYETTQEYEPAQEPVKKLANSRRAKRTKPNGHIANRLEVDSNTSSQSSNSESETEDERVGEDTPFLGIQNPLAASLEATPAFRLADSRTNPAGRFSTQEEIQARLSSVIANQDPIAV

[7] = tested on: Neuregulin-1 EGF-like domain; assay: small molecules binding NRG1 EGF domain – biochemical, small-molecule microarray, 635 nm fluorescence, primary screen (AID 1081); conditions: higher = more signal;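 note: binding of the protein to compounds printed on small-molecule microarray slides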
[8] = FRG1 expression reporter modulators in myotubes – cell-based, C2C12 myotubes, firefly/Renilla luciferase, luminescence, FRG1 inhibition for FSHD, primary screen (AID 1084); conditions: FRG1 promoter luciferase, higher = more signal, called active from +8 up or from −8 down
[9] = small molecules captured by biotinylated probe aFST – biochemical, small-molecule microarray, fluorescence 635/667, stem cell growth factor project, primary screen (AID 1086); conditions: higher = more signal;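 note: score merges 667 nm fluorescence with signal-to-noise of each printed compound spot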
[10] = binders of probe aHhip on microarray, primary screen, stem cell growth factor project, biochemical, small-molecule microarray, fluorescence 635/667 (AID 1087); conditions: higher = more signal;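 note: score merges spot fluorescence at 667nm with spot signal to noise ratio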
[11] = tested on: PRMT1 (protein arginine N-methyltransferase 1); assay: small molecules binding arginine methyltransferase PRMT1 – biochemical, small-molecule microarray, 635 nm fluorescence, primary screen (AID 1088); conditions: higher = more signal;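 note: binding of Prmt1 protein to compounds spotted on small-molecule microarray slides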
[12] = growth effects on S. cerevisiae YJM789 – YJM789 clinical isolate, OD600, 24 h, basal, primary screen (AID 1089); conditions: higher = more signal, called active from +8 up or from −8 down;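 note: growth of clinical yeast isolate S. cerevisiae YJM 789 seeded 1000 cells per well; test concentration not given here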
[13] = S. pombe growth modifiers, basal conditions – strain 972, OD600, 24 h, no modulator, primary screen (AID 1090);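 note: basal condition with compound alone and no growth modifier present; test concentration not given here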; conditions: S. pombe 972 growth, higher = more signal, called active from +8 up or from −8 down
[14] = budding yeast growth modifiers under rapamycin – strain BY4716, OD600, 96 h, primary screen (AID 1091); note: test concentration not given here; conditions: S. cerevisiae BY4716 + rapamycin, higher = more signal, called active from +8 up or from −8 down
[15] = molecular target: Torsin-1A-interacting protein 2 (Homo sapiens) (UniProt Q8NFQ8); assay: small molecules binding lysate-expressed LULL1 – cell lysate, human LULL1 lysate, 635/667 nm fluorescence, primary screen (AID 1092); conditions: small-molecule microarray, hLULL1 lysate binding, 635 nm fluorescence; higher = more signal;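 note: probe is lysate of COS7 cells overexpressing human LULL1; score merges per-feature 667 nm fluorescence with signal-to-noise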
Torsin-1A-interacting protein 2 (Homo sapiens), sequence (Q8NFQ8 whole entry, looked up): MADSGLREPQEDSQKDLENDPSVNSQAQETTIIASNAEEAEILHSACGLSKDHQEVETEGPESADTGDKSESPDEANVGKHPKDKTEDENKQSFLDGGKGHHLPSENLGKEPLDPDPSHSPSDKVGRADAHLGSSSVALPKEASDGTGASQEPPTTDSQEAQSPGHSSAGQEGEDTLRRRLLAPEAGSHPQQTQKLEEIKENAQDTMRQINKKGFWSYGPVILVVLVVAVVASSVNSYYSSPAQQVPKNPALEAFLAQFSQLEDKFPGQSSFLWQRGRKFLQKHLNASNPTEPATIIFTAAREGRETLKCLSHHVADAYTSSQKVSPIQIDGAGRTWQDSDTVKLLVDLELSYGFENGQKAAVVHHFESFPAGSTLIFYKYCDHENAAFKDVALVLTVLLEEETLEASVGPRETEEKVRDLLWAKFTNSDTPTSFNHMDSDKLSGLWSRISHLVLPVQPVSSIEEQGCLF

[16] = optical density change of DRC41 E. coli – strain DRC41, OD650, 24 h, E. coli filamentation project, primary screen (AID 1093);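 note: MC1000 strain lacking acrAB efflux and sulA so SOS filamentation is blocked; test concentration not given here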; conditions: E. coli DRC41 growth, higher = more signal, called active from +8 up or from −8 down
[17] = probe aLefty2 binding to arrayed compounds – biochemical, biotinylated probe, 635/667 nm fluorescence, primary screen (AID 1094); conditions: small-molecule microarray, higher = more signal;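 note: score merges spot fluorescence near 667 nm with spot signal-to-noise ratio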
[18] = tested on: Noggin (protein binding on small-molecule microarray); assay: small molecules binding Noggin protein – biochemical, 635/667 nm fluorescence, primary screen (AID 1095); conditions: 635 nm fluorescence, higher = more signal;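 note: score merges 667 nm feature fluorescence with signal to noise over triplicate slides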
[19] = molecular target: Neurogenic locus notch homolog protein 3 (Homo sapiens) (UniProt Q9UM47); assay: small molecules binding NOTCH3 protein – biochemical, 635/667 nm fluorescence, primary screen (AID 1096); conditions: small-molecule microarray, 635 nm fluorescence, higher = more signal
Neurogenic locus notch homolog protein 3 (Homo sapiens), sequence (Q9UM47 whole entry, looked up): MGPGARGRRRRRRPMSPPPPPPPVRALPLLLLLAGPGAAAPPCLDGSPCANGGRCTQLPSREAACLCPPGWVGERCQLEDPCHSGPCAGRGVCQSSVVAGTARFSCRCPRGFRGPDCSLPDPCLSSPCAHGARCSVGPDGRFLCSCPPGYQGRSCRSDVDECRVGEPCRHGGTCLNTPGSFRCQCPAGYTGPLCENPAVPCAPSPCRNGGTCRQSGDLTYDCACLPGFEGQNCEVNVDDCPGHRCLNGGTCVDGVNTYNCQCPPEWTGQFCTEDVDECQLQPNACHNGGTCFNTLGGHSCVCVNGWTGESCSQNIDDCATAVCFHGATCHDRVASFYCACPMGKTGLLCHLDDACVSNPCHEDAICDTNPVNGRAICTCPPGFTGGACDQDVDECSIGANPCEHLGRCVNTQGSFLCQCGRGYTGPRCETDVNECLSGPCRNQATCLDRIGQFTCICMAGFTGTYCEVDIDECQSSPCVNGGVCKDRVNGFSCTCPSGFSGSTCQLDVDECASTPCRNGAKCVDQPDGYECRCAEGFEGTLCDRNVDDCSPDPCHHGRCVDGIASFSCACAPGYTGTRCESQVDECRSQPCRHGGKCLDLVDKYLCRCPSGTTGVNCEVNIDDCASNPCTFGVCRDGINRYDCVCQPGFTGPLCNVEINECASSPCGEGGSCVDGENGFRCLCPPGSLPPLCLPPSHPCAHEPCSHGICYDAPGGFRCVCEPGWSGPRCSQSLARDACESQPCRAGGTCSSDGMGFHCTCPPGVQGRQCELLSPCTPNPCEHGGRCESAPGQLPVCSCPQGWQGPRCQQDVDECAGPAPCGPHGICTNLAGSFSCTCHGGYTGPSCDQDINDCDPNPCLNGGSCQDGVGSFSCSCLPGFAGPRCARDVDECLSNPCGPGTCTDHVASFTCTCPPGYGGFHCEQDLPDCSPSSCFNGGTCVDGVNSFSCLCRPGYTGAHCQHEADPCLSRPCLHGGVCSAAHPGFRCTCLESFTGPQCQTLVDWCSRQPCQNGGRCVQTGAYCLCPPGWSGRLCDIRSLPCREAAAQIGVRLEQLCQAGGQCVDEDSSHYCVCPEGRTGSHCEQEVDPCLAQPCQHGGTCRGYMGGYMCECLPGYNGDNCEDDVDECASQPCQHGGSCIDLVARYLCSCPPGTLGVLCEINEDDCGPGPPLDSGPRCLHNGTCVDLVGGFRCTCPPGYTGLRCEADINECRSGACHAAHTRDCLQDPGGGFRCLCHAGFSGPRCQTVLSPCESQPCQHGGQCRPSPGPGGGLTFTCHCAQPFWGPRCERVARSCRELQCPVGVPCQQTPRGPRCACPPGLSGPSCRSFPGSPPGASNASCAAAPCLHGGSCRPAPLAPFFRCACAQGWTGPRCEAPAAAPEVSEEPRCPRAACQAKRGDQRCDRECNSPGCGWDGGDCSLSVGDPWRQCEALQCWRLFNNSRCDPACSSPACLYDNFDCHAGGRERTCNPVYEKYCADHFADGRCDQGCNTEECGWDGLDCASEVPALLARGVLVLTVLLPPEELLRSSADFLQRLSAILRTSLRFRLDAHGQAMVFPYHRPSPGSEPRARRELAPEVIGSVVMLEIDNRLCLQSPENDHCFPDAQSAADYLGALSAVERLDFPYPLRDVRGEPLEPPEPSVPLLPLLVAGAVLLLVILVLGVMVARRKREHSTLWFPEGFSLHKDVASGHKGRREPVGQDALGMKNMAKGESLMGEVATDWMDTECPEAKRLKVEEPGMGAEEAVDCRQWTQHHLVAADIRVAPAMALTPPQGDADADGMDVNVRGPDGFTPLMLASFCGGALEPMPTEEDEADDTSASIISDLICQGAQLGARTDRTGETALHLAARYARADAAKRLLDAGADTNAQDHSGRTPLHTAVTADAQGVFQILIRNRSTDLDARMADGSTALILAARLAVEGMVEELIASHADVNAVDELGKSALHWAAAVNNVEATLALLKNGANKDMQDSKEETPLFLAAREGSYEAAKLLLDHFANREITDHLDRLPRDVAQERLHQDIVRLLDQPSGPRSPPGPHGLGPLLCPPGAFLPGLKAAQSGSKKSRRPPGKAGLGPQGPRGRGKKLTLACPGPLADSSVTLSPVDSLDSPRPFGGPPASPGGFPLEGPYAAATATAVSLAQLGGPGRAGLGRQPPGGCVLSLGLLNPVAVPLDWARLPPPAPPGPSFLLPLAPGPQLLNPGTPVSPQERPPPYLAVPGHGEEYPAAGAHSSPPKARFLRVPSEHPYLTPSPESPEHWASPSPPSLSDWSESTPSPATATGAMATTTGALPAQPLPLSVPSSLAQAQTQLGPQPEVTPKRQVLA

[20] = probe aEGFR binding to arrayed compounds – biochemical, biotinylated probe, 635/667 nm fluorescence, primary screen (AID 1097); conditions: small-molecule microarray, higher = more signal;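 note: probe is a biotinylated anti-EGFR antibody binding compounds printed on slides; score combines fluorescence near 667 nm and signal to noise of each spot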

| Structure (SMILES) | composite z-score [1] | composite z-score [2] | composite z-score [3] | composite z-score [4] | composite z-score [5] | composite z-score [6] | composite z-score [7] | z-score [8] | composite z-score [9] | composite z-score [10] | composite z-score [11] | z-score [12] | z-score [13] | z-score [14] | composite z-score [15] | z-score [16] | composite z-score [17] | composite z-score [18] | composite z-score [19] | composite z-score [20] |
| --- | --- | --- | --- | --- | --- | --- | --- | --- | --- | --- | --- | --- | --- | --- | --- | --- | --- | --- | --- | --- |
| C=CCC(OC(C)=O)[C@@H]1[C@@H](N(Cc2cc3ccccc3o2)C(=O)Cc2ccc(OC)cc2)c2cc(OCCCO)ccc2N1C(=O)Cc1ccc(OC)cc1 (stereo not given in full) | -0.186 | 0.0357 | -0.0459 | 0.0855 | -0.144 | -0.0625 | 0.0781 | -1.19 (inactive) | -0.0586 | 0.0623 | 0.0873 | -0.484 (inactive) | 0.142 (inactive) | -0.197 (inactive) | 0.0103 | -0.847 (inactive) | -0.0757 | 0.312 | -0.293 | -0.108 |
| CCCCC(=C=CC[C@@H](O)c1cccc(OCCO)c1)C[C@@H](O)COCc1ccccc1 | -0.407 | -0.323 | -0.174 | 0.211 | -0.546 | 0.679 | -0.0821 | -2.47 (inactive) | -0.336 | 0.0053 | 0.554 | -0.59 (inactive) | -1.95 (inactive) | -0.601 (inactive) | 0.866 | 1.84 (inactive) | -0.274 | -0.0311 | -0.184 | -0.188 |
| COCCn1c(C(=O)N2CCCC2)cc2c1C[C@H]1CN(C(=O)c3ccccc3)[C@@](Cc3ccccc3)(C(=O)OC)[C@@H]21 | 0.288 | 1.16 | 0.576 | 0.888 | 1.11 | 2.16 | 1.42 | 2.7 (inactive) | 1.11 | 0.688 | 1.28 | 0.448 (inactive) | 0.105 (inactive) | 0.573 (inactive) | 3.11 | 0.0508 (inactive) | 0.907 | 0.386 | 0.805 | 0.827 |
| CCCCN1CC=CC23O[C@@H]4C=CCOC(=O)[C@@H]4[C@H]2C(=O)N(CCO)[C@@H]3C1=O (stereo not given in full) | 1.37 | 0.0339 | -0.168 | -1.03 | -1.39 | 0.332 | 0.695 | 0.432 (inactive) | -0.657 | -0.0645 | -0.757 | -0.312 (inactive) | -0.706 (inactive) | -0.179 (inactive) | 0.62 | -0.454 (inactive) | 0.221 | -1.45 | -0.823 | -0.327 |
| COc1ccc(NN2C(C(O)c3cc(C(F)(F)F)cc(C(F)(F)F)c3)C=CC3C(=O)N(C4CCCCC4)C(=O)C32)cc1 (stereo not given) | 0.844 | 0.301 | 0.483 | 0.397 | 1.37 | 1.02 | 1.11 | -0.68 (inactive) | 1.36 | 1.67 | 1.28 | -0.0995 (inactive) | 0.495 (inactive) | 0.518 (inactive) | 2.59 | -0.804 (inactive) | 0.849 | 0.535 | 1.06 | 0.705 |
| O=C1c2ccccc2[C@@]2(Cc3ccccc3N(Cc3ccccc3)C2=O)[C@H](c2ccc(CO)cc2)N1Cc1ccccc1 | 0.55 | -0.0642 | -0.078 | -0.221 | -0.476 | -0.605 | -0.564 | 0.161 (inactive) | -0.351 | -0.0645 | 0.131 | -0.82 (inactive) | -0.678 (inactive) | 15.9 (active) | 0.118 | -0.737 (inactive) | -0.0321 | -0.945 | -1.15 | -0.218 |
| COc1ccc([Si](C)(C)[C@H]2[C@H](CC(=O)N3Cc4ccccc4C[C@H]3CO)O[C@@]3(C(=O)N(Cc4cccc(N5C(=O)c6cccc7cccc5c67)c4)c4ccccc43)[C@@H]2C)cc1 | -0.581 | 0.847 | -0.0859 | 0.539 | 0.0297 | 0.997 | 1.03 | -2.61 (inactive) | 0.487 | -0.648 | 1.56 | -0.0979 (inactive) | 0.39 (inactive) | 1.77 (inactive) | 2.14 | -0.0872 (inactive) | -0.173 | 1.57 | 1.13 | -0.122 |
| CN(C)CCCC[C@@H]1NC(=O)[C@@H]2C[C@H](C(=O)NCCCCCCNC(=O)CS)[C@H](c3cccc(OCCO)c3)N2C1=O | 0.0594 | 0.353 | -0.0621 | 0.628 | -0.453 | 0.67 | 0.838 | -0.786 (inactive) | 0.123 | 0.0373 | 1.39 | -0.283 (inactive) | -0.0576 (inactive) | -0.471 (inactive) | 1.18 | -0.142 (inactive) | 0.0575 | 0.333 | 0.131 | 0.124 |
| CC(C)[C@@H](C(=O)O)n1cc(-c2ccccc2)nn1 | 0.272 | 0.692 | -0.0894 | 0.779 | 0.964 | 0.648 | 1.08 | 0.736 (inactive) | 0.874 | -0.0645 | 0.0283 | -0.0149 (inactive) | -0.0883 (inactive) | -0.244 (inactive) | 1.19 | -1.44 (inactive) | -0.0623 | 0.192 | 0.938 | 0.125 |
| [N-]=[N+]=NCc1ccccc1C[C@]1(C(=O)N2CCOCC2)N=C(c2ccc(OCCCO)cc2)O[C@H]1c1ccccc1CN=[N+]=[N-] | 0.998 | 2.14 | 0.285 | 0.88 | 1.42 | 2.09 | 1.26 | -2.03 (inactive) | 1.5 | 0.0623 | 1.56 | 1.66 (inactive) | 0.284 (inactive) | 16.6 (active) | 3.61 | 0.27 (inactive) | 0.747 | 0.809 | 0.616 | 0.732 |
